About 79,000 compounds went through this panel and 15% of them were active in at least one assay; those are over-represented in the sample as a whole. Activity calls are given as the source filed them. Cut-off read from the data, not from the text of the source: active = growth inhibition above about 70%; inactive = the rest.
Columns and labels:
[1] = NCI Yeast Anticancer Drug Screen. Data for the rad52 strain (AID 147);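 note: 0% = growth of vehicle-treated control cultures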; conditions: S. cerevisiae rad52 mutant growth inhibition, active compounds read high
How it was run: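 Measured: yeast growth inhibition. System: strain with a defined DNA damage repair alteration. Reference: vehicle-treated control cultures.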

[2] = NCI Yeast Anticancer Drug Screen. Data for the wt1 strain (AID 149);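 note: 0% = growth of vehicle-treated wt1 cultures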; conditions: S. cerevisiae wt1 strain (SPY 50644) growth inhibition, active compounds read high
How it was run: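 Using yeast strain wt1, compound-induced growth inhibition was determined against vehicle-treated cultures.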

[3] = NCI Yeast Anticancer Drug Screen. Data for the mgt1 strain (AID 153); conditions: S. cerevisiae mgt1 mutant growth inhibition, active compounds read high
How it was run: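 After exposure of the mgt1 yeast mutant to compound, growth was measured and reported as inhibition compared with vehicle controls.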

[4] = NCI Yeast Anticancer Drug Screen. Data for the mec2-1 strain (AID 157); conditions: S. cerevisiae mec2-1 strain, active compounds read high
How it was run: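 Test agents were screened against the mec2-1 yeast strain, with defined DNA repair or cell cycle alteration. Growth was scored as inhibition against vehicle-only controls.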

[5] = NCI Yeast Anticancer Drug Screen. Data for the rad14 strain (AID 159);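 note: 0% = growth of vehicle-treated control cultures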; conditions: S. cerevisiae rad14 strain growth inhibition, active compounds read high
How it was run: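 Screen for anticancer potential: a yeast strain altered in DNA damage repair is grown with compound, and reduced growth is quantified against vehicle controls.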

[6] = NCI Yeast Anticancer Drug Screen. Data for the sgs1 mgt1 strain (AID 161);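 note: 0% = growth of cultures given vehicle only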; conditions: S. cerevisiae sgs1 mgt1 strain, active compounds read high
How it was run: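 Test agents were incubated with a DNA-repair-mutant yeast strain. Growth was then read and compared against vehicle-treated controls.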

[7] = NCI Yeast Anticancer Drug Screen. Data for the CLN2oe strain (AID 163);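 note: 0% = growth of vehicle-only control cultures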; conditions: S. cerevisiae CLN2oe strain, active compounds read high
How it was run: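 Here, growth inhibition in a cell-cycle-altered yeast strain after compound exposure was quantified against vehicle control growth.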

[8] = NCI Yeast Anticancer Drug Screen. Data for the cln2 rad14 strain (AID 165);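 note: 0% = growth equal to vehicle treated cultures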; conditions: S. cerevisiae cln2 rad14 strain, active compounds read high
How it was run: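 Growth of compound-exposed yeast (cln2 rad14 genotype) measured and expressed as inhibition relative to vehicle.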

[9] = NCI Yeast Anticancer Drug Screen. Data for the bub3 strain (AID 167); conditions: S. cerevisiae bub3 mutant strain, active compounds read high
How it was run: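 Screening used yeast with an engineered genetic alteration affecting cell cycle control. Compound-exposed cultures were compared with vehicle cultures, and reduced growth was taken as inhibition.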

[10] = NCI Yeast Anticancer Drug Screen. Data for the wt2 strain (AID 169);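 note: 0% = growth of vehicle-treated yeast cultures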; conditions: S. cerevisiae wt2 strain growth inhibition, active compounds read high
How it was run: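 Genetically defined yeast strains from a DNA-repair/cell-cycle panel were used. Compound-exposed yeast growth was measured, and the inhibition was calculated relative to vehicle treatment.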

[11] = NCI Yeast Anticancer Drug Screen. Data for the mlh1 strain (AID 171);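 note: 0% = growth of vehicle-treated control cultures of the same strain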; conditions: S. cerevisiae mlh1 strain growth inhibition, active compounds read high
How it was run: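 Here the genetically defined yeast mutant is grown with each compound, and the extent to which its growth falls below that of vehicle-exposed cells is reported.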

[12] = NCI Yeast Anticancer Drug Screen. Data for the sgs1 strain (AID 173);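 note: 0% = growth of vehicle-only control cultures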; conditions: S. cerevisiae sgs1 mutant, active compounds read high
How it was run: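 Relative growth inhibition, referenced to vehicle, was determined in a yeast strain with a defined alteration affecting DNA damage repair or cell cycle control after compound exposure.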

[13] = NCI Yeast Anticancer Drug Screen. Data for the mlh1 rad18 strain (AID 175); conditions: S. cerevisiae mlh1 rad18 strain growth inhibition, active compounds read high
How it was run: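 In this whole-cell yeast screen, a strain with altered DNA damage repair is challenged with compound, and its growth is measured against matched vehicle-treated controls.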

[14] = NCI Yeast Anticancer Drug Screen. Data for the rad18 strain (AID 177); conditions: S. cerevisiae rad18 mutant growth inhibition, active compounds read high
How it was run: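 Screen uses a yeast strain with a defined lesion in DNA damage repair; compound effect is read as loss of growth compared to untreated vehicle cultures.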

[15] = NCI Yeast Anticancer Drug Screen. Data for the rad50EPP+ strain (AID 151);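 note: 0% = growth of vehicle-treated control cultures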; conditions: S. cerevisiae rad50 mutant strain, active compounds read high
How it was run: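 One strain with a rad50 alteration (rad50EPP+) was compound-treated, its growth then compared to that of vehicle controls.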

[16] = NCI Yeast Anticancer Drug Screen. Data for the rad50 strain (AID 155);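 note: 0% = growth of vehicle-only cultures of the same strain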; conditions: S. cerevisiae rad50 strain growth inhibition, active compounds read high
How it was run: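 Relative growth inhibition (compound vs vehicle) was measured in yeast with a defined repair-gene alteration.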

[17] = at 5.0 µM (retest, dose inferred, filed as 0.5)
[18] = at 50.0 µM (retest, dose inferred, filed as 5.0)

Measured: growth inhibition

C[N+](C)([O-])CCCNc1c2ccccc2nc2cccc([N+](=O)[O-])c12
active: [1]; at 3.7 µM 86% | [1]; at 11.0 µM 94% | [1]; at 33.0 µM 96% | [1]; at 100.0 µM 96% | [2]; at 33.0 µM 80% | [2]; at 100.0 µM 94% | [3]; at 33.0 µM 70% | [3]; at 100.0 µM 93% | [4]; at 11.0 µM 93% | [4]; at 33.0 µM 97% | [4]; [18] 95% | [4]; at 50.0 µM 88% | [4]; at 100.0 µM 96% | [5]; at 3.7 µM 90% | [5]; at 11.0 µM 94% | [5]; at 33.0 µM 96% | [5]; at 100.0 µM 96% | [6]; [18] 89% | [6]; at 50.0 µM 83.2% | [7]; at 33.0 µM 82% | [7]; at 100.0 µM 93% | [8]; [17] 85% | [8]; [18] 96% | [8]; at 50.0 µM 87.2% | [9]; at 33.0 µM 79% | [9]; [18] 74% | [9]; at 100.0 µM 95% | [10]; at 33.0 µM 84% | [10]; at 100.0 µM 94% | [11]; at 33.0 µM 89% | [11]; at 100.0 µM 95% | [12]; at 1.2 µM 80% | [12]; at 3.7 µM 89% | [12]; at 11.0 µM 94% | [12]; at 33.0 µM 94% | [12]; at 100.0 µM 97% | [13]; [17] 81% | [13]; [18] 95% | [13]; at 50.0 µM 78.5% | [14]; at 1.2 µM 95% | [14]; at 3.7 µM 96% | [14]; at 11.0 µM 96% | [14]; at 33.0 µM 97% | [14]; at 100.0 µM 97%
inactive: [1]; at 1.2 µM 54% | [2]; at 1.2 µM -3% | [2]; at 3.7 µM 7% | [2]; at 11.0 µM 24% | [3]; at 1.2 µM -5% | [3]; at 3.7 µM -10% | [3]; at 11.0 µM 7% | [4]; at 1.2 µM 3% | [4]; at 3.7 µM 54% | [4]; [17] 54% | [5]; at 1.2 µM 41% | [6]; [17] 41% | [7]; at 1.2 µM -2% | [7]; at 3.7 µM -1% | [7]; at 11.0 µM 33% | [9]; at 1.2 µM -25% | [9]; at 3.7 µM -14% | [9]; [17] 6% | [9]; at 11.0 µM 15% | [9]; at 50.0 µM 52.6% | [10]; at 1.2 µM -1% | [10]; at 3.7 µM 20% | [10]; at 11.0 µM 26% | [11]; at 1.2 µM 14% | [11]; at 3.7 µM 22% | [11]; at 11.0 µM 44%

CCC1(O)C(=O)OCc2c1cc1n(c2=O)Cc2cc3c(N)cccc3nc2-1 (stereo not drawn)
active: [16]; [18] 79%
inactive: [1]; at 1.2 µM -21% | [1]; at 3.7 µM 31% | [1]; at 11.0 µM 53% | [1]; at 33.0 µM 57% | [1]; at 100.0 µM 54% | [15]; at 1.2 µM -12% | [15]; at 3.7 µM 7% | [15]; at 11.0 µM -8% | [15]; at 33.0 µM 10% | [15]; at 100.0 µM -8% | [3]; at 1.2 µM -12% | [3]; at 3.7 µM -15% | [3]; at 11.0 µM 3% | [3]; at 33.0 µM -5% | [3]; at 100.0 µM -31% | [16]; at 1.2 µM 11% | [16]; at 3.7 µM 38% | [16]; [17] 58% | [16]; at 11.0 µM 64% | [16]; at 33.0 µM 68% | [16]; at 50.0 µM 56.5% | [16]; at 100.0 µM 60% | [4]; at 1.2 µM -22% | [4]; at 3.7 µM -5% | [4]; [17] 7% | [4]; at 11.0 µM -12% | [4]; at 33.0 µM -18% | [4]; [18] 12% | [4]; at 50.0 µM -0.85% | [4]; at 100.0 µM -35% | [5]; at 1.2 µM -10% | [5]; at 3.7 µM -10% | [5]; at 11.0 µM -19% | [5]; at 33.0 µM -17% | [5]; at 100.0 µM -23% | [6]; [17] 24% | [6]; [18] 19% | [6]; at 50.0 µM -2.35% | [7]; at 1.2 µM -8% | [7]; at 3.7 µM -15% | [7]; at 11.0 µM -33% | [7]; at 33.0 µM -34% | [7]; at 100.0 µM -41% | [8]; [17] 21% | [8]; [18] 14% | [8]; at 50.0 µM -6.95% | [9]; at 1.2 µM -37% | [9]; at 3.7 µM -28% | [9]; [17] 14% | [9]; at 11.0 µM -34% | [9]; at 33.0 µM -47% | [9]; [18] 6% | [9]; at 50.0 µM -9.3% | [9]; at 100.0 µM -33% | [10]; at 1.2 µM -16% | [10]; at 3.7 µM -18% | [10]; at 11.0 µM -17% | [10]; at 33.0 µM -30% | [10]; at 100.0 µM -38% | [11]; at 1.2 µM -23% | [11]; at 3.7 µM -22% | [11]; at 11.0 µM -11% | [11]; at 33.0 µM -34% | [11]; at 100.0 µM -44% | [12]; at 1.2 µM -19% | [12]; at 3.7 µM -7% | [12]; at 11.0 µM 0% | [12]; at 33.0 µM 6% | [12]; at 100.0 µM 7% | [13]; [17] 16% | [13]; [18] 16% | [13]; at 50.0 µM -65.3% | [14]; at 1.2 µM -42% | [14]; at 3.7 µM -37% | [14]; at 11.0 µM -31% | [14]; at 33.0 µM -26% | [14]; at 100.0 µM -48%

Cc1cc(OCc2nc(N)nc(N)c2-c2ccc(Cl)c(Cl)c2)ccc1[N+](=O)[O-]
inactive: [1]; at 1.2 µM 0% | [1]; at 3.7 µM 1% | [1]; at 11.0 µM 0% | [1]; at 33.0 µM -1% | [1]; at 100.0 µM -2% | [2]; at 1.2 µM 1% | [2]; at 3.7 µM 1% | [2]; at 11.0 µM 3% | [2]; at 33.0 µM 3% | [2]; at 100.0 µM 4% | [16]; at 1.2 µM 0% | [16]; at 3.7 µM 6% | [16]; [17] 51% | [16]; at 11.0 µM -3% | [16]; at 33.0 µM 2% | [16]; at 100.0 µM 2% | [4]; at 1.2 µM 2% | [4]; at 3.7 µM 3% | [4]; [17] 48% | [4]; at 11.0 µM 0% | [4]; at 33.0 µM 3% | [4]; at 100.0 µM -10% | [5]; at 1.2 µM -1% | [5]; at 3.7 µM 8% | [5]; at 11.0 µM 3% | [5]; at 33.0 µM 3%
active: [16]; [18] 84% | [16]; at 50.0 µM 98.7% | [4]; [18] 87% | [4]; at 50.0 µM 95.8%
